According to PubChem BioAssay (Tox21):
Inconclusive results are not listed. Active and inactive are the calls of the source. Unless noted, calls follow the shape of the dose curve; as a rule, active = well fitted curve in the direction sought with a large enough effect in the repeat runs; inconclusive = weak or mixed curves; inactive = no such curve, though single readings can be large; an effect the other way counts as inactive or inconclusive.

Legend:
[1] = qHTS assay to identify small molecule antagonists of the estrogen related receptor (ERR) signaling pathway from Tox21 library - cell viability counter screen (AID 1224834); also: nearly all actives have a fitted effect of over 30% in size; also: potency is read from the fitted curve at half-maximal effect
Procedure, shortened: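 ERR reporter cells were plated 6 h before compound addition, then exposed to test compounds in DMSO for 17.5 h at 37 C. Viability was read as CellTiter-Fluor fluorescence after a 30-minute incubation at 37 C.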

[2] = biological target: Luciferin 4-monooxygenase (Photinus pyralis) (UniProt P08659); assay: qHTS assay to identify small molecule inhibitors of firefly luciferase (AID 1224835); also: nearly all actives have a fitted effect of over 25% in size; also: potency is read from the fitted curve at half-maximal effect
Procedure, shortened: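 Inhibition of purified Photinus luciferase is measured by luminescence. Substrate levels (D-luciferin, ATP) sit at their KM values. Each compound is tested in a concentration series.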

[3] = qHTS assay to identify small molecule agonists of the constitutive androstane receptor (CAR) signaling pathway - cell viability counter screen (AID 1224836); also: series mostly up to about 92 µM; nearly all actives have a fitted effect of over 45% in size
Procedure, shortened: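 Double-stable HepG2 hepatoma cells (hCAR plus CYP2B6-2.2kb) are treated for 23 h at 37 C with test compounds in 15-point concentration series. PK11195 at 0.75 uM final is co-added. Cell viability is quantified by CellTiter-Fluor.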

[4] = qHTS assay to identify small molecule antagonists of the constitutive androstane receptor (CAR) signaling pathway - cell viability counter screen (AID 1224837); also: nearly all actives have a fitted effect of over 45% in size; also: potency is read from the fitted curve at half-maximal effect
Procedure, shortened: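 HepG2 cells stably expressing hCAR and a CYP2B6-2.2kb reporter were plated and pre-incubated 4 hr at 37 C/5% CO2, then given compounds at 15 concentrations plus 50 nM CITCO (final). After 23 hr, viability was read by CellTiter-Fluor fluorescence.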

[5] = qHTS assay to identify small molecule antagonists of the estrogen related receptor signaling pathway with the pleiotropic PPARgamma coactivator (PGC) from Tox21 10K library - cell viability counter screen (AID 1224840; active = well fitted cell-killing curve with a large enough effect in the repeat runs, not every such curve was filed as active; also: nearly all actives have a fitted effect of over 40% in size)
Procedure, shortened: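 PGC/ERR cells were seeded at 2,000 cells/well and left 6 hours at 37 C/5% CO2 before pin-tool addition of compounds in DMSO. After 17.5 hours at 37 C, CellTiter-Fluor was added and fluorescence read 30 minutes later.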

[6] = qHTS assay to identify small molecule antagonists of the estrogen related receptor signaling pathway with the pleiotropic PPARgamma coactivator (PGC) from Tox21 10K library (AID 1224841; call rule not given here; also: series mostly up to about 92 µM; actives are mostly falling curves and most rising ones were filed inactive; nearly all actives have a fitted effect of over 50% in size)
Procedure, shortened: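 PGC/ERR reporter cells were seeded at 2,000 cells/well and held 6 hours at 37 C/5% CO2 before pin-tool addition of compounds in DMSO. After 18 hours at 37 C, One-Glo was added and luminescence read after 30 minutes at room temperature.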

[7] = qHTS assay to identify small molecule agonists of the estrogen related receptor signaling pathway with the pleiotropic PPARgamma coactivator (PGC) from Tox21 10K library (AID 1224842); also: nearly all actives have a fitted effect of over 15% in size
Procedure, shortened: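 Luminescence from One-Glo (30 min, room temperature) measured after PGC/ERR cells had 18 h at 37 C with pinned compound (23 nL in DMSO). Cells had been seeded at 2,000 per well and pre-incubated 6 h.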

[8] = biological target: Nuclear receptor subfamily 1 group I member 3 (Homo sapiens) (UniProt Q14994); assay: qHTS assay to identify small molecule agonists of the constitutive androstane receptor (CAR) signaling pathway (AID 1224839); also: nearly all actives have a fitted effect of over 15% in size; also: potency is read from the fitted curve at half-maximal effect
Procedure, shortened: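 Readout: firefly luciferase luminescence via ONE-Glo. System: HepG2 double-stable for hCAR and CYP2B6-2.2kb. Conditions: 15-point compound titration, PK11195 at 0.75 uM final, 24 h incubation.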

[9] = biological target: Nuclear receptor subfamily 1 group I member 3 (Homo sapiens) (UniProt Q14994); assay: qHTS assay to identify small molecule antagonists of the constitutive androstane receptor (CAR) signaling pathway (AID 1224838); also: nearly all actives have a fitted effect of over 40% in size
Procedure, shortened: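 HepG2 cells stably co-transfected with hCAR and a CYP2B6-2.2kb luciferase reporter were seeded 4 h before compound addition at 15 concentrations. Cells were stimulated with 50 nM CITCO (final) for 24 h at 37 C; luciferase luminescence was then read.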

Measured: Potency

Nuclear receptor subfamily 1 group I member 3 (Homo sapiens), sequence (Q14994 whole entry, looked up): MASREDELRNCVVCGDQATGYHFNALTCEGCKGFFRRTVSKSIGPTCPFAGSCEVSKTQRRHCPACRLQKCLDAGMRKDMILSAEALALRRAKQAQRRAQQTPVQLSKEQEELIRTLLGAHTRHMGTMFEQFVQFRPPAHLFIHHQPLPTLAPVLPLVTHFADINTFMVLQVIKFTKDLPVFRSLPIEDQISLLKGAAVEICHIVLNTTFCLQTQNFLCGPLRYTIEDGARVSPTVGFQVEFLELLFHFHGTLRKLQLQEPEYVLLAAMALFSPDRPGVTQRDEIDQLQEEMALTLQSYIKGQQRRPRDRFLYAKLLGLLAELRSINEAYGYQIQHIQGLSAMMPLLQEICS
Luciferin 4-monooxygenase (Photinus pyralis), sequence (P08659 whole entry, looked up): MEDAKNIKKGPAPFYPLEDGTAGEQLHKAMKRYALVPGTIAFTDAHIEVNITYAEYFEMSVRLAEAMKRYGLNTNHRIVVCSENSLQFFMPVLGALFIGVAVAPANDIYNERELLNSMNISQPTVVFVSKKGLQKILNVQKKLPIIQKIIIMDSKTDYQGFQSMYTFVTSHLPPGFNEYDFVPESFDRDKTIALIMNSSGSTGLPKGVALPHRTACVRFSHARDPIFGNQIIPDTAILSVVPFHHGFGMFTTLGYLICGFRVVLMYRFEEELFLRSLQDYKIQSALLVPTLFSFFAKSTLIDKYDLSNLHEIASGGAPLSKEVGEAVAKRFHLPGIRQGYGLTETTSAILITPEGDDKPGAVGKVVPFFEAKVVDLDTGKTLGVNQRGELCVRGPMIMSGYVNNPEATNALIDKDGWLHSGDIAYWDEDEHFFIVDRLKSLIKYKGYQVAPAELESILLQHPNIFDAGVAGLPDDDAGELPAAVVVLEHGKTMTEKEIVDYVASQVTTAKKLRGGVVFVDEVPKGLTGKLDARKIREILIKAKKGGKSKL

CCCc1ccc(OC)cc1
inactive: [1] | [2] | [3] | [4] | [5]

C=CC(C)(O)CC/C=C(/C)CCC=C(C)C (centres undefined)
inactive: [1] | [2] | [3] | [4] | [5]

CCCCOC(=O)C(C)Oc1ccc(Oc2ccc(C(F)(F)F)cn2)cc1 (centres undefined)
inactive: [1] | [2] | [3] | [4] | [5]

O=C(O)c1ccccc1[N+](=O)[O-]
inactive: [1] | [2] | [3] | [4] | [5]

Cc1c(Cl)cccc1[N+](=O)[O-]
inactive: [1] | [2] | [3] | [4] | [5]

CS(C)=O
inactive: [1] | [2] | [3] | [4] | [5]

O=[N+]([O-])c1ccccc1CCO
inactive: [1] | [2] | [3] | [4] | [5]

Cc1cc(C)n(CO)n1
inactive: [1] | [2] | [3] | [4] | [5]

Cc1ccc(NC=O)c(C)c1
inactive: [1] | [2] | [3] | [4] | [5]

CCOCCn1c(N2CCCN(C)CC2)nc2ccccc21
inactive: [1] | [2] | [3] | [4] | [5]

CC(C(=O)O)c1ccc2c(c1)Cc1cccnc1O2 (centres undefined)
inactive: [1] | [2] | [3] | [4] | [5]

CCCC1CCOC(C)S1 (centres undefined)
inactive: [1] | [2] | [3] | [4] | [5]

CCCCCCCCS
inactive: [1] | [2] | [3] | [4] | [5]

CCC(C)CCCC(C)(C)O (centres undefined)
inactive: [1] | [2] | [3] | [4] | [5]

Clc1nc2ccccc2nc1Cl
inactive: [1] | [2] | [3] | [4] | [5]

C[C@H]1C[C@H]2[C@@H]3CCC4=CC(=O)C=C[C@]4(C)[C@@]3(F)[C@@H](O)C[C@]2(C)[C@@]1(O)C(=O)COP(=O)(O)O
inactive: [1] | [2] | [3] | [4] | [5]

CNc1ccccc1
not listed: [8] | [9]
inactive: all other assays above

CC1(C)CC(=O)CC(C)(C)N1
inactive: [1] | [2] | [3] | [4] | [5]

O=C(O)c1c2ccccc2cc2ccccc12
inactive: [1] | [2] | [3] | [4] | [5]

CC(C)=CCC[C@H](C)CCO
inactive: [1] | [2] | [3] | [4] | [5]

CCCCCCCCCCCC(=O)OCC
inactive: [1] | [2] | [3] | [4] | [5]

CCCC(=O)OCCC(C)C
inactive: [1] | [2] | [3] | [4] | [5]

CCC1=C(C)CN(C(=O)NCCc2ccc(S(=O)(=O)NC(=O)NC3CCC(C)CC3)cc2)C1=O (centres undefined)
not listed: [8] | [9]
inactive: all other assays above

Cc1ccc2c(Cl)cc(Cl)c(O)c2n1
inactive: [1] | [2] | [3] | [4] | [5]

OCC(O)c1ccccc1 (centres undefined)
inactive: [1] | [2] | [3] | [4] | [5]

CC1=C(C)C(=O)C(C(CCCCCC(=O)O)c2ccccc2)=C(C)C1=O (centres undefined)
inactive: [1] | [2] | [3] | [4] | [5]

OCCCO
inactive: [1] | [2] | [3] | [4] | [5]

CCC[Si](OC)(OC)OC
not listed: [8] | [9]
inactive: all other assays above

Cc1cccc(C)c1NC(=O)CN1CCCC1
inactive: [1] | [2] | [3] | [4] | [5]

CC(=O)OCC(=O)[C@@]1(O)CC[C@H]2[C@@H]3CCC4=CC(=O)C=C[C@]4(C)[C@@]3(F)[C@@H](O)C[C@@]21C
not listed: [6] | [7] | [9]
inactive: all other assays above

COc1ccc(CN(CCN(C)C)c2ncccn2)cc1
inactive: [1] | [2] | [3] | [4] | [5]

C=CC(C)CCC=C(C)C (centres undefined)
inactive: [1] | [2] | [3] | [4] | [5]

C1=COCCC1
inactive: [1] | [2] | [3] | [4] | [5]

CC(C)(C)c1cc(C=O)cc(C(C)(C)C)c1O
inactive: [1] | [2] | [3] | [4] | [5]

CCOC(C)OCC
inactive: [1] | [2] | [3] | [4] | [5]

COc1ccc(/C=C/S(=O)(=O)NC(=O)c2ccc(C)cc2Cl)cc1
active: [2] 79.6 µM
inactive: [1] | [3] | [4] | [5]

COc1cccc([C@H](O)C2CCN(CCc3ccc(F)cc3)CC2)c1OC
inactive: [1] | [2] | [4] | [5]

C=C(C)C(=O)OCCCCCCCCCCOC(=O)C(=C)C
not listed: [3] | [8]
inactive: all other assays above

CC/C=C\CCO
not listed: [8] | [9]
inactive: all other assays above

OCCc1ccncc1
not listed: [8] | [9]
inactive: all other assays above

CCCCCCCCC(=O)OCC(C)OC(=O)CCCCCCCC (centres undefined)
not listed: [3] | [6] | [7]
inactive: all other assays above

CCCOC(C)=O
not listed: [3] | [6] | [7]
inactive: all other assays above

c1ccc(CN(Cc2ccccc2)Cc2ccccc2)cc1
not listed: [3] | [6] | [7]
inactive: all other assays above

CCCCCC1CCC(=O)O1 (centres undefined)
not listed: [8] | [9]
inactive: all other assays above

Cc1ccccc1CCO
not listed: [8] | [9]
inactive: all other assays above

CCOc1ccccc1O
inactive: [1] | [2] | [4] | [9] | [5]

CC(C)=CCCC(C)C=O (centres undefined)
not listed: [3] | [6] | [7]
inactive: all other assays above

Cc1c(Nc2ncccc2C(=O)O)cccc1C(F)(F)F
inactive: [1] | [4] | [9] | [5]
active: [2] 17.4 µM

Cc1ccc(Cl)c(OCC(O)CNC(C)(C)C)c1 (centres undefined)
inactive: [1] | [2] | [4] | [5]

C=CC(=O)OCCCCCCCCCC
not listed: [3] | [8]
inactive: all other assays above

O=S(=O)(O)c1cc(Cl)c(Cl)cc1Cl
inactive: [1] | [2] | [4] | [9] | [5]

CC(C)=CCC/C(C)=C/C=N/O
not listed: [3] | [6] | [7]
inactive: all other assays above

CCCCCCCCCCCCSCCOCCO
not listed: [8] | [9]
inactive: all other assays above

Clc1ccccc1-c1nc(-c2ccncc2)no1
active: [2] 2.75 µM | [8] 10.6 µM
inactive: [1] | [4] | [5]

CC(=O)S[C@H](C(=O)N[C@H]1Cc2ccccc2[C@H]2CCC[C@@H](C(=O)O)N2C1=O)C(C)C
not listed: [3] | [8]
inactive: all other assays above

CCCC(=O)OCc1ccccc1
not listed: [8] | [9]
inactive: all other assays above

CCOc1cc(OCC)c(C(C)=O)cc1OCC
inactive: [2] | [9] | [6] | [7]
active: [1] 30.1 µM | [4] 26.8 µM

CC(=O)Nc1ccn(C2COC(COC(=O)c3ccccc3)O2)c(=O)n1 (centres undefined)
not listed: [3] | [9]
inactive: all other assays above

CC(CC(C#N)(c1ccccc1)C(C)C)N(C)C (centres undefined)
not listed: [3]
inactive: all other assays above

CC(=O)Nc1cccc(N)c1
not listed: [8] | [9]
inactive: all other assays above

O=C(Nc1ccc2c(c1)Cc1ccccc1-2)C(F)(F)F
active: [2] 6.33 µM | [8] 27.3 µM
inactive: [1] | [4] | [9] | [5]

CCC(C)C1N=C(C)C(C)S1 (centres undefined)
not listed: [8] | [9]
inactive: all other assays above

O=C(O)CCc1nc2ccccc2[nH]1
inactive: [1] | [2] | [4] | [9] | [5]

CCCCOC(=O)CC#N
not listed: [3] | [6] | [7]
inactive: all other assays above

CCCCCCCCCCCCN1CCOCC1
not listed: [3] | [8]
inactive: all other assays above

O=C1C=CCCC1
not listed: [3] | [6] | [7]
inactive: all other assays above

C/C(=C(\CCO)SS/C(CCO)=C(\C)N(C=O)Cc1cnc(C)nc1N)N(C=O)Cc1cnc(C)nc1N
not listed: [8] | [9]
inactive: all other assays above

COc1cc(C)c(Cc2cnc(N)nc2N)cc1OC
not listed: [3]
inactive: all other assays above

C=Cc1ccc(C=C)cc1
not listed: [6] | [8] | [9]
inactive: all other assays above
